TROY signal inh = blocks TROY-dependent signaling in reporter cells. inhibition, % at 10 µM. Q293 LMP1-TROYcd NF-kB luciferase reporter, 4 h. actives 0.98% (n = 360,000);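 active means compounds whose plate-normalised and pattern-corrected inhibition of the luciferase reporter signal at the single screening dose is 50% or more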
HSF1 inh = HSF1 inhibition | NIH3T3-HGL HSE-luciferase, MG132-induced, luminescence 8 h; stronger effect = lower value | activity change, negative = inhibition, % at 7.5 µM (by protocol) | actives 0.77% (n = 300,000);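 active means more than half of replicate wells show activity change below -50%, luminescence cut by over half; inconclusive means some wells, but at most half, below -50%; inactive means no replicate well below -50%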;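 further: luciferase reports HSF-1 transcriptional activity via heat shock element; 0% = median of DMSO wells and -100% = zero luminescence signal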
LMP1 NFkB inh = Epstein-Barr LMP1 NF-kappaB reporter inhibition | LMP1-induced NF-kappaB luciferase reporter cells, luminescence | inhibition, % at 12.5 µM | actives 0.69% (n = 350,000) | AID 504558; in the data active means inhibition above about 41%; inconclusive means no clear call, values can overlap the other calls;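 further: 0% = neutral control wells and 100% = reference inhibitor control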
HSF-1 act = increases HSF-1 driven luciferase reporter signal | NIH3T3-HGL HSF-1 luciferase reporter, MG132, 8 h; 100% = twice DMSO control signal | activation, % at 9 µM | actives 1.7% (n = 300,000) | AID 504408;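 active means mean replicate activation of at least 50% with a set share of replicates each reaching 50%; inconclusive means only one of those two conditions met; inactive means mean below 50% and too few replicates reaching it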;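 further: 0% = median of the neutral control wells and 100% = twice that signal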
LGR2 antag = blocks bursicon-induced cAMP signaling via Drosophila LGR2; inhibition, % at 9.99 µM; actives 0.35% (n = 380,000); HEK293 LGR2, CRE-luciferase, bursicon-stimulated, 4 h;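 active means drop in luminescence signal, shown as inhibition above about 50% in the replicate tests, limit read from the data, passing the limit was not always enough; inconclusive means probably only some replicates passing the limit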;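 further: agonist challenge used bursicon conditioned medium at about half maximal strength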
TWEAK Fn14 block = blocks TWEAK-Fn14 interaction in a reporter cell assay | inhibition, % at 10 µM | AID 1159606 | TWEAK-stimulated Fn14 reporter cells, luciferase luminescence, 8 h | actives 2% (n = 360,000); in the data active means inhibition above about 50%
* hit, by the source's call; ? = inconclusive; / = not tested or not shown. Shown are actives, neighbours in structure and some others; about 3.6% of the full set was active somewhere.

SMILES	TROY signal inh	HSF1 inh	LMP1 NFkB inh	HSF-1 act	LGR2 antag	TWEAK Fn14 block
COCCNC(=O)c1noc2c1CCc1cc(OC)ccc1-2	-42	47	-12	77*	/	24
O=C(Nc1ccc(F)cc1)Nc1ccc2c(c1)[C@H]1C[C@@H](CC(=O)N3CCOCC3)O[C@@H](CO)[C@H]1O2	/	/	/	/	-7	/
Cc1ccc(OCc2nc(-c3cccs3)no2)c([N+](=O)[O-])c1	-14	55	-74	104*	16	38
CCCCOc1ccc(S(=O)(=O)N2CCCCCC2)cc1	-37	37	-7	66*	-22	-24
COC(=O)C[C@@H]1CC[C@@H]2[C@H](COc3ccc(NC(=O)c4cnccn4)cc3C(=O)N2C)O1	/	/	/	/	20	/
O=C(Nc1ccncc1)Nc1ccncc1	14	-2	-6	-1	5	11
O=[N+]([O-])c1ccc(Sc2nnnn2-c2ccccc2)c(Cl)c1	24	12	24	23	3	33
CCN(C(C)=O)c1cnc(C=NNC(N)=S)c2ccccc12	-6	/	-2	/	15	-15
O=C1/C(=N\S(=O)(=O)c2cccs2)C([n+]2ccc(CCCc3ccccc3)cc2)=C([O-])c2ccccc21	-14	18	/	49	/	6
COc1ccc(CNC(=O)c2cnc3scc(C)n3c2=O)cc1	-21	-70*	-2	-78	-5	4
O=C(Nc1ccc(Cl)cc1)N[C@H]1CC[C@@H](CCn2cc(Cc3ccccc3)nn2)O[C@@H]1CO	/	/	/	/	-2	/
CCn1c(SCC(=O)Nc2oc(C)c3c(C)n[nH]c(=O)c23)nc2sc(C)c(C)c2c1=O	11	-71*	-33	-78	/	-10
C[C@H](CO)N1C[C@H](C)[C@H](CN(C)C(=O)Nc2ccc(F)cc2)Oc2ccc(NC(=O)C3CC3)cc2C1=O	/	/	/	/	24	/
CCCCCOc1ccc(/C(C)=N/NC2=NCCN2)cc1	-35	3	0	11	-3	-13
CC1Oc2ccccc2N(CC(=O)NC2CC2)C1=O (stereo unspecified)	0	-4	-4	-5	4	15
O=C(CCc1nnc(CCCc2ccccc2)o1)N1CCCCCC1	-35	-3	-16	-1	-47	-28
CC(=O)c1ccc(NC(=O)CSc2nnc(Cn3cnc4ccccc43)o2)cc1	11	-6	-2	4	0	14
C[C@@H]1CN([C@H](C)CO)C(=O)c2cc(C#Cc3cccnc3)cnc2O[C@H]1CN(C)S(=O)(=O)c1ccccc1F	/	/	/	/	2	/
Cc1ccc(OCc2cc(C(=O)N3CCN(C)C[C@@H]3c3ccccc3)no2)cc1C	-53	27	-32	56*	-72	10
Cc1ccc(N2CCN(C(=O)C3CCCN(c4ncnc5c4nc4n5CCCCC4)C3)CC2)c(C)c1 (stereo unspecified)	60*	0	18	-3	4	45
O=C1C(C=NCCCN2CCOCC2)=C(O)c2ccccc21	58*	-11	-3	1	/	21
C[N+](C)(CCOc1ccccc1)Cc1ccccc1 (tested in a mixture with another compound)	71*	5	-7	15	-6	19
Cc1ccc(C(=O)Nc2ccc3c(c2)C(=O)NC3=O)cc1	-44	-57*	4	-66	-24	-26
O=C1c2cccc3cccc(c23)C(=O)N1OS(=O)(=O)c1ccccc1	-33	87	-6	118*	/	-3
CC(C)(C)C(=O)Nc1cc2nn(-c3ccccc3)nc2cc1Cl	91*	/	75*	/	/	108*
SMILES	TROY signal inh	HSF1 inh	LMP1 NFkB inh	HSF-1 act	LGR2 antag	TWEAK Fn14 block
COc1ccc2c3c(n(C)c2c1)[C@H](CO)NCC31CCN(C(=O)c2cccc(F)c2)CC1	/	/	/	/	1	/
CCNC(=O)Nc1ccc2c(c1)C(=O)N(C)[C@@H]1CC[C@H](CC(=O)NCc3cccc(F)c3)O[C@@H]1CO2	/	/	/	/	-3	/
CCCNC(=O)N1[C@H](CN(C)C(C)=O)[C@H](c2ccc(C3=CCCC3)cc2)[C@@H]1CO	/	/	/	/	19	/
O=C(Nc1ccc2oc(-c3ccccc3)nc2c1)c1ccc2c(c1)OCCO2	58*	2	8	2	/	36
COc1ccc(C(=O)N/N=C\c2coc3ccc(C)cc3c2=O)cc1	18	5	-1	-7	23	54*
CCn1c(COc2ccccc2)nnc1SCc1ccc(C#N)cc1	-11	38	0	56*	/	6
O=c1cc2c(=O)oc3cc(O)c(O)oc3c2c(O)c1O	7	-17	9	-7	-3	83*
N#C[C@H]1[C@H](c2ccc(C#Cc3ccccc3F)cc2)[C@H](CO)N1C(=O)C1CC1	/	/	/	/	62*	/
CCCNC(=O)N1CC2(C1)CN(C(=O)c1ccncc1)[C@@H](CO)c1[nH]c3cc(OC)ccc3c12	/	/	/	/	2	/
CC(C)CC#Cc1cnc2c(c1)C(=O)N([C@H](C)CO)C[C@H](C)[C@@H](CN(C)C(=O)c1cccnc1)O2	/	/	/	/	5	/
CC1=Nc2ccccc2/C1=C\c1nc(-c2ccc(C(F)(F)F)cc2)oc1O	11	6	-3	18	-4	5
O=C(C[C@@H]1C=C[C@@H](NS(=O)(=O)c2ccc(F)cc2)[C@H](CO)O1)NCc1ccncn1	/	/	/	/	8	/
O=C1CSC(c2cn(-c3ccccc3)nc2-c2ccc3c(c2)OCCO3)N1CCN1CCOCC1 (stereo unspecified)	30	14	8	58*	/	-2
COc1ccc2c3c([nH]c2c1)[C@H](CO)N(C(=O)c1ccccc1)CC31CCN(C(=O)CC2CC2)CC1	/	/	/	/	-16	/
O=C(CSc1ncnc2[nH]ncc12)Nc1nc(-c2ccc(F)c(F)c2)cs1	39	-6	6	-14	?	78*
Nc1nc(N)c(C=Nc2ccc(Br)cc2)c(Nc2ccc(Br)cc2)n1	-8	38	-15	67*	-14	11
O=C(Nc1ccc2c(c1)OCO2)c1ccc(Cl)cc1Cl	-20	26	-16	53*	-4	16
CCOC(=O)COc1ccc2ccccc2c1/C=C/[N+](=O)[O-]	20	139	12	177*	105*	32
O=C(NCc1ccccc1)[C@H]1[C@H](CO)[C@H]2Cn3c(ccc(/C=C/c4ccccc4)c3=O)[C@@H]1N2CC1CC1	/	/	/	/	9	/
CCc1ccc(S(=O)(=O)/N=C2\C=C(NS(=O)(=O)c3ccccc3)C(=O)c3ccccc32)cc1	-22	3	-4	12	2	-6
Cc1cc(-c2nc3ccccc3[nH]2)ccc1N	-54	30	-8	37	-62	21
C[C@@H]1CCCCO[C@H](CN(C)C(=O)Cc2ccccc2)[C@@H](C)CN([C@@H](C)CO)C(=O)c2cc(NS(=O)(=O)c3ccccc3)ccc2O1	/	/	/	/	-12	/
